# In PubChem BioAssay AID1159580 (chemical genetic matrix, 2015):
# Values joined by “and” are separate entries in the source; they are usually repeats but may differ in a detail not shown here. Identical values can stand only once. Screen size: about 5,500 compounds; about 2,000 (36%) were called active. Another 18% or so got no clear call; they are omitted. Cut-off read from the data, not from the text of the source: active = normalized growth mostly below about 0.91 (no sharp cut-off); inconclusive = no clear call, values can overlap the other calls; inactive = mostly above about 0.92. The list shows a part of the results.
# Assay: chemical genetic growth profiling, strain panel (AID 1159580);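 note: tested at 20 µM; growth read once vehicle control cultures reached saturation at 30 °C; 1 = growth at the plate median or of vehicle wells; lower values mean less growth of the strain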
# Settings: S. cerevisiae deletion strains, growth OD
structure (smiles),measurement,setting,value
CC(C)c1ccc2c(c1O)CC[C@H]1C3=C(CC[C@]21C)C(=O)OC3,normalized growth,"locus YAL013W, strain DEP1, stronger effect = lower value",0.847 (active)
same,normalized growth,"locus YAL021C, strain ccr4, stronger effect = lower value",0.999 (inactive)
same,normalized growth,"locus YAL026C, strain drs2, stronger effect = lower value",0.946 (inactive)
same,normalized growth,"locus YAL030W, strain snc1, stronger effect = lower value",0.969 (inactive)
same,normalized growth,"locus YBL061C, strain skt5, stronger effect = lower value",0.962 (inactive)
same,normalized growth,"locus YBR009C, strain hhf1, stronger effect = lower value",0.96 (inactive)
same,normalized growth,"locus YBR021W, strain FUR4, stronger effect = lower value",0.903 (inactive)
same,normalized growth,"locus YBR023C, strain chs3, stronger effect = lower value",0.957 (inactive)
same,normalized growth,"locus YBR171W, strain sec66, stronger effect = lower value",0.935 (inactive)
same,normalized growth,"locus YBR229C, strain ROT2, stronger effect = lower value",0.97 (inactive)
same,normalized growth,"locus YBR231C, strain swc5, stronger effect = lower value",0.957 (inactive)
same,normalized growth,"locus YBR279W, strain paf1, stronger effect = lower value",0.979 (inactive)
same,normalized growth,"locus YCL011C, strain gbp2, stronger effect = lower value",0.933 (inactive)
same,normalized growth,"locus YCL016C, strain dcc1, stronger effect = lower value",0.973 (inactive)
same,normalized growth,"locus YCL029C, strain bik1, stronger effect = lower value",0.912 (inactive)
same,normalized growth,"locus YCL061C, strain MRC1, stronger effect = lower value",0.925 (inactive)
same,normalized growth,"locus YCL069W, strain vba3, stronger effect = lower value",0.95 (inactive)
same,normalized growth,"locus YCR088W, strain abp1, stronger effect = lower value",0.933 (inactive)
same,normalized growth,"locus YDL005C, strain med2, stronger effect = lower value",0.961 (inactive)
same,normalized growth,"locus YDL035C, strain GPR1, stronger effect = lower value",0.943 (inactive)
same,normalized growth,"locus YDL040C, strain nat1, stronger effect = lower value",0.965 (inactive)
same,normalized growth,"locus YDL074C, strain BRE1, stronger effect = lower value",0.617 (active)
same,normalized growth,"locus YDL101C, strain DUN1, stronger effect = lower value",0.943 (inactive)
same,normalized growth,"locus YDL134C, strain PPH21, stronger effect = lower value",0.8 (active)
same,normalized growth,"locus YDL185W, strain tfp1, stronger effect = lower value",0.988 (inactive)
same,normalized growth,"locus YDL192W, strain arf1, stronger effect = lower value",0.898 (active)
same,normalized growth,"locus YDR001C, strain nth1, stronger effect = lower value",0.935 (inactive)
same,normalized growth,"locus YDR069C, strain doa4, stronger effect = lower value",0.996 (inactive)
same,normalized growth,"locus YDR101C, strain arx1, stronger effect = lower value",0.968 (inactive)
same,normalized growth,"locus YDR137W, strain rgp1, stronger effect = lower value",0.825 (active)
same,normalized growth,"locus YDR150W, strain NUM1, stronger effect = lower value",0.959 (inactive)
same,normalized growth,"locus YDR159W, strain sac3, stronger effect = lower value",1 (inactive)
same,normalized growth,"locus YDR162C, strain NBP2, stronger effect = lower value",0.81 (active)
same,normalized growth,"locus YDR195W, strain ref2",1.01 (inactive)
same,normalized growth,"locus YDR297W, strain sur2, stronger effect = lower value",0.966 (inactive)
same,normalized growth,"locus YDR318W, strain mcm21, stronger effect = lower value",0.886 (active)
same,normalized growth,"locus YDR334W, strain swr1, stronger effect = lower value",0.956 (inactive)
same,normalized growth,"locus YDR335W, strain msn5, stronger effect = lower value",0.973 (inactive)
same,normalized growth,"locus YDR388W, stronger effect = lower value",0.99 (inactive)
same,normalized growth,"locus YDR392W, strain spt3, stronger effect = lower value",0.542 (active)
same,normalized growth,"locus YDR502C, strain sam2, stronger effect = lower value",0.913 (active)
same,normalized growth,"locus YEL003W, strain gim4, stronger effect = lower value",0.936 (inactive)
same,normalized growth,"locus YEL037C, strain rad23, stronger effect = lower value",0.941 (inactive)
same,normalized growth,"locus YEL061C, strain CIN8 (second series), stronger effect = lower value",0.939 (inactive)
same,normalized growth,"locus YEL061C, strain CIN8, stronger effect = lower value",0.772 (active)
same,normalized growth,"locus YER015W, strain faa2, stronger effect = lower value",0.961 (inactive)
same,normalized growth,"locus YER016W, strain bim1, stronger effect = lower value",0.976 (inactive)
same,normalized growth,"locus YER110C, stronger effect = lower value",0.943 (inactive)
same,normalized growth,"locus YER111C, strain swi4, stronger effect = lower value",0.946 (inactive)
same,normalized growth,"locus YER155C, strain BEM2 (second series), stronger effect = lower value",0.807 (active)
same,normalized growth,"locus YER155C, strain BEM2, stronger effect = lower value",0.846 (active)
same,normalized growth,"locus YER167W, strain BCK2, stronger effect = lower value",0.781 (active)
same,normalized growth,"locus YFR010W, strain ubp6, stronger effect = lower value",0.952 (inactive)
same,normalized growth,"locus YGL078C, strain dbp3, stronger effect = lower value",0.962 (inactive)
same,normalized growth,"locus YGL086W, strain mad1, stronger effect = lower value",0.867 (active)
same,normalized growth,"locus YGL167C, strain pmr1, stronger effect = lower value",0.967 (inactive)
same,normalized growth,"locus YGL173C, strain kem1, stronger effect = lower value",0.971 (inactive)
same,normalized growth,"locus YGL227W, strain vid30, stronger effect = lower value",0.945 (inactive)
same,normalized growth,"locus YGL240W, strain doc1, stronger effect = lower value",0.953 (inactive)
same,normalized growth,"locus YGL248W, strain PDE1, stronger effect = lower value",0.754 (active)
same,normalized growth,"locus YGL253W, strain hxk2, stronger effect = lower value",0.987 (inactive)
same,normalized growth,"locus YGR078C, strain PAC10, stronger effect = lower value",0.718 (active)
same,normalized growth,"locus YGR135W, strain pre9, stronger effect = lower value",0.953 (inactive)
same,normalized growth,"locus YGR252W, strain gcn5, stronger effect = lower value",0.916 (inactive)
same,normalized growth,"locus YHR013C, strain ard1, stronger effect = lower value",1.02 (inactive)
same,normalized growth,"locus YHR027C, strain rpn1, stronger effect = lower value",0.994 (inactive)
same,normalized growth,"locus YHR030C, strain SLT2, stronger effect = lower value",0.661 (active) and 0.918 (inactive)
same,normalized growth,"locus YHR079C, strain IRE1 (second series), stronger effect = lower value",0.959 (inactive)
same,normalized growth,"locus YHR079C, strain IRE1, stronger effect = lower value",0.927 (inactive)
same,normalized growth,"locus YHR094C, strain hxt1, stronger effect = lower value",0.971 (inactive)
same,normalized growth,"locus YHR129C, strain ARP1, stronger effect = lower value",0.798 (active)
same,normalized growth,"locus YHR142W, strain chs7, stronger effect = lower value",0.867 (active)
same,normalized growth,"locus YHR200W, strain rpn10, stronger effect = lower value",0.957 (inactive)
same,normalized growth,"locus YIL066C, strain RNR3, stronger effect = lower value",0.601 (active)
same,normalized growth,"locus YIL073C, strain SPO22, stronger effect = lower value",0.844 (inactive)
same,normalized growth,"locus YIL125W, strain kgd1, stronger effect = lower value",0.954 (inactive)
same,normalized growth,"locus YIR030C, strain dcg1, stronger effect = lower value",0.965 (inactive)
same,normalized growth,"locus YJL092W, strain hpr5, stronger effect = lower value",0.941 (inactive)
same,normalized growth,"locus YJL095W, strain BCK1 (second series), stronger effect = lower value",0.97 (inactive)
same,normalized growth,"locus YJL095W, strain BCK1, stronger effect = lower value",0.646 (active) and 0.956 (inactive)
same,normalized growth,"locus YJL115W, strain asf1, stronger effect = lower value",0.956 (inactive)
same,normalized growth,"locus YJL129C, strain trk1, stronger effect = lower value",0.856 (active)
same,normalized growth,"locus YJL134W, strain LCB3, stronger effect = lower value",0.975 (inactive)
same,normalized growth,"locus YJL154C, strain vps35, stronger effect = lower value",0.95 (inactive)
same,normalized growth,"locus YJL164C, strain tpk1, stronger effect = lower value",0.953 (inactive)
same,normalized growth,"locus YJL166W, strain qcr8, stronger effect = lower value",0.987 (inactive)
same,normalized growth,"locus YJL168C, strain set2, stronger effect = lower value",0.989 (inactive)
same,normalized growth,"locus YJL187C, strain SWE1 (second series), stronger effect = lower value",0.86 (active)
